Measurements from PubChem BioAssay (NCI).
This is part of a sample that, as a whole, favours compounds with a hit. Of some 83,000 tested, about 20% had one in any assay.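 Note: values are percent growth. 100 is the growth of untreated cells, values between 100 and 0 indicate rising inhibition; between -100 and 0 indicates cell death.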 Unmarked numbers belong to inactive results. Activity calls are given as the source filed them. The calls were made as follows: active = growth percent below 10; inactive = the rest.

What was measured:
Experiment in all cases: NCI-60 one-dose screen, 48 h (100 = growth as untreated, 0 = no growth, -100 = all killed)
Conditions in all cases: 10 µM unless noted
[1] = tested on: T-47D breast
[2] = tested on: MDA-MB-435 melanoma
[3] = tested on: SW-620 colon
[4] = tested on: MCF7 breast
[5] = tested on: HCT-116 colon
[6] = tested on: HCC-2998 colon
[7] = tested on: KM12 colon
[8] = tested on: BT-549 breast

| SMILES | growth [1] | growth [2] | growth [3] | growth [4] | growth [5] | growth [6] | growth [7] | growth [8] |
| --- | --- | --- | --- | --- | --- | --- | --- | --- |
| O=C(Nc1ccc(Cl)c(C(F)(F)F)c1)Nc1ccc(-c2cccnc2)cc1N1CCC(CO)CC1 | 5.62% (active) | 15.5% | 35.5% | 16.2% | 11.8% | 13.9% | 25.7% | – |
| O=C(NCc1ccc(Cn2c(=O)sn(-c3ccccc3)c2=O)cc1)OCc1ccc2c(Br)cc(Br)c(O)c2n1 | -49.8% (active) | -77.6% (active) | -50.2% (active) | -29% (active) | -71.8% (active) | -80% (active) | -61.8% (active) | – |
| CC(C)CCSC1=CC(=O)c2ccccc2C1=O | -41.4% (active) | 63.8% | -16.7% (active) | 42.5% | -100% (active) | 100% | 92.1% | – |
| C#CCC(C(=O)OCC)C(=O)OCC | 114% | 97.8% | 106% | 98% | 105% | 101% | 106% | – |
| Cc1nc(Cl)c2c(n1)N(C)c1ccc(Cl)cc1C(C)C2 (configuration not stated) | 71% | 85.9% | 86.5% | 95.6% | 80.1% | 98.6% | 92.4% | – |
| Cn1cc(-c2noc(-c3cn(C)c4ncc(F)cc34)n2)c2cc(Br)ccc21 | 25.2% | 72.3% | 57.3% | 51.8% | 32.7% | 107% | 58.1% | – |
| C[N+](C)(C)c1ncnc2[n-]cnc12 | 84% | 104% | 96.1% | 89.8% | 105% | – | 93.6% | – |
| COc1ccc(C(=O)CSc2nccc(Nc3ccc(C(=O)O)cc3)n2)cc1 | 102% | 106% | 95.6% | 101% | – | 104% | 101% | – |
| COc1ccc(C(C(=O)O)c2ccc(OC)cc2)cc1 | 118% | 115% | 107% | 101% | 108% | 116% | 111% | – |
| O=C(Nc1cccnc1)c1ccc2ccc3ccc(C(=O)Nc4cccnc4)nc3c2n1 | 37.2% | 24.9% | 11% | 28.9% | 4.76% (active) | 3.41% (active) | 5.81% (active) | – |
| CCNc1cc2c(cc1Br)-c1ccccc1C2=O | 34.4% | 114% | 98.9% | 26.8% | 97.8% | 102% | 83.4% | – |
| O=C(CCCCCCSc1nc(-c2ccc(Cl)cc2)cc(-c2ccc(Cl)cc2)n1)NO | 13.2% | 43.5% | 35.8% | 14.5% | 18.4% | 78.7% | 47.4% | – |
| O=C(O)c1cn(C2CC2)c2cc(N3CCN(Cc4c(O)ccc5ccccc45)CC3)c(F)cc2c1=O | 29.5% | 24.3% | 28.2% | 16.3% | 12.7% | 32.1% | 37.5% | – |
| CN(C)Cc1ccc[nH]1 | 83.5% | 110% | 94.6% | 97.9% | 77.5% | – | 108% | – |
| CC1Cc2c(Cl)ncnc2N(C)c2ccc(O)cc21 (configuration not stated) | 81.7% | 30.5% | 38.1% | 55.1% | 65.6% | 59.4% | 10.4% | – |
| Cn1cc(-c2noc(-c3cn(C)c4ncccc34)n2)c2cc(Cl)ccc21 | 54.2% | 87% | 89% | 62.1% | 94.1% | 99.8% | 103% | – |
| Cn1cc(-c2noc(-c3cn(C)c4ncc(F)cc34)n2)c2ccccc21 | 42.3% | 72.8% | 56.1% | 34.1% | 27% | 86.6% | 62.7% | – |
| CC(C)(C)c1cc(C(=O)N2CCC(C(=O)NCCN)CC2)cc(C(C)(C)C)c1 | 78.8% | 98% | 103% | 92% | 99.4% | 106% | 105% | – |
| COC(=O)[C@@H](NC(=O)NC(=O)NC(=O)CI)C(C)C | 44.8% | 90.5% | 9.83% (active) | 59.9% | 75% | 113% | 100% | – |
| COc1ccc(C(=O)c2nccc3cc(OC)c(OC)cc23)cc1OC | 79.4% | 119% | 96% | 93.2% | 92.9% | – | 104% | – |
| CCCSc1nc(N)nc2nc[nH]c12 | 97.6% | 117% | 113% | 104% | 95.3% | 115% | 114% | – |
| CCCCCC1CCCCN1C(=O)OCCCC (configuration not stated) | 99.1% | 105% | 111% | 96.7% | 109% | – | 104% | – |
| O=C(OCc1ccc2c(Cl)cc(Cl)c(O)c2n1)N1CCN(C(=O)c2cc3cc(F)ccc3[nH]2)CC1 | 62.2% | -54.5% (active) | 16.9% | 14.5% | – | 22.6% | -15.2% (active) | – |
| O=C1/C(=C\c2cn(CC(O)CN3CCCCC3)c3ccccc23)c2ccccc2N1c1c(Cl)cccc1Cl (configuration not stated) | – | -93.3% (active) | -91.8% (active) | -77.5% (active) | -78.6% (active) | -82.4% (active) | -95.3% (active) | -86.1% (active) |
| COc1cc2c(=O)[nH]c3cc([N+](=O)[O-])ccc3c2cc1[N+](=O)[O-] | 49.1% | – | 35.5% | 16.5% | 21.5% | 62.8% | 53.3% | – |
| Cc1cc2c(C(C)C)c(O)c(O)c(C=NCc3ccoc3)c2c(O)c1-c1c(C)cc2c(C(C)C)c(O)c(O)c(C=NCc3ccco3)c2c1O | 33.5% | 67.1% | 24.6% | 22.4% | – | 35.5% | 19.4% | – |

| SMILES | growth [1] | growth [2] | growth [3] | growth [4] | growth [5] | growth [6] | growth [7] | growth [8] |
| --- | --- | --- | --- | --- | --- | --- | --- | --- |
| CC(C)c1ccc(C(=O)Nc2sc3c(c2C#N)CCC(=O)C3)cc1 | – | -14.4% (active) | -19.1% (active) | 4.86% (active) | -2.81% (active) | 20.7% | – | -9.76% (active) |
| COc1ccc(N(c2nc(-c3ccc([N+](=O)[O-])cc3)cs2)C(C)C)cc1 | 53.4% | 89% | 88.1% | – | 76.3% | 101% | 75.7% | – |
| C=CCCC1(C)NC(=O)NC1=O (configuration not stated) | – | 99.4% | 102% | 92.4% | 96.6% | 104% | – | 100% |
| CCCCC1COc2cccc3c2N1C=C/C3=C\C(=O)n1ccc2ccccc21 (configuration not stated) | – | -16.4% (active) | 46.4% | 48.6% | 58.3% | 101% | 68.2% | 89.9% |
| Cc1cc(C)nc(SCC(=O)Nc2cccc(N=Cc3ccccc3O)c2)n1 | – | 99.2% | 99.1% | 94.3% | 97.3% | 121% | 107% | 92.9% |
| CC1Cc2ccc(OCCN(C)C)cc2C1=O (configuration not stated) | – | 102% | 101% | 100% | 95.4% | 109% | – | 99.3% |
| COc1cc(/C=C/C(=O)/C=C/c2ccc(-n3ccnc3C)cc2)ccc1O | 54.5% | -3.29% (active) | 2.17% (active) | 4.86% (active) | – | -47.3% (active) | -49.7% (active) | – |
| Cc1ccc(-c2cc(O)c(-c3ccc(C)cc3C)cc2O)c(C)c1 | 67.1% | 66.5% | 56.5% | 49.2% | – | 77.7% | 55.3% | – |
| N#Cc1ccc(-c2ccc(COc3ccc(CC4SC(=O)NC4=O)cc3)cc2)cc1 (configuration not stated) | 35.8% | 45.4% | 80.1% | 38.1% | – | 83.2% | 61.9% | – |
| CC(C)c1ccc(C(=O)Nc2nc3ccc(O)cc3s2)cc1 | – | 22% | 16% | 9.03% (active) | 39.6% | -8.31% (active) | 15.7% | 55.5% |
| Nc1nc(Nc2ccccc2)c2ncn(Cc3cc4c(cc3Br)OCO4)c2n1 | 72.3% | -16.9% (active) | 20.5% | 12.4% | – | 23% | 11.6% | – |
| C/C=C/C1OC23CCCCC2C(C#N)(C(=N)O3)C1(C#N)C#N (configuration not stated) | 84.9% | 91.8% | 92.9% | 86.2% | – | 109% | 96.3% | – |
| CN(Cc1cccc(C(F)(F)F)c1)C(=O)[C@@H](CC(=O)N1CCC(N2CCCCC2)CC1)N1C(=O)[C@@H](N2C(=O)OC[C@@H]2c2ccccc2)[C@H]1/C=C/c1ccccc1 | 76.3% | 73.1% | 93.2% | 65.4% | – | 91.9% | 102% | – |
| C=CCCCCCCCCC(=O)OC(C)C | – | 111% | 96.5% | 98.2% | 97.7% | 112% | 95.3% | 108% |
| CCCCC(CC)COC(=O)C[N+](C)(C)CCOC(c1ccccc1)c1ccccc1 (configuration not stated) | – | 0.527% (active) | 52.2% | 33.6% | 31.7% | 3.56% (active) | – | 17.6% |
| O=C(NCCO)c1cccnc1 | – | 106% | 96.1% | 98.5% | 99% | 103% | – | 108% |
| O=C(CSc1nc2ccc([N+](=O)[O-])cc2[nH]1)Nc1ccc(F)c(Cl)c1 | – | 15.5% | 26.4% | 9.25% (active) | 7.89% (active) | 32.9% | 19.9% | -0.0932% (active) |
| C=CC1=C(C)C2=NC1=CC1=NC(=CC3=C(C)C4=C(O)C(C(=O)O)C(=C5NC(=C2)C(C)C5CCC(=O)O)C4=N3)C(CC)=C1C (configuration not stated) | 123% | 120% | 104% | 113% | – | 109% | 105% | – |
| COC(=O)c1c(C)[nH]c(/C=C2\N=C(c3ccc[nH]3)C=C2OC)c1C | – | -44.9% (active) | 1.56% (active) | 1.82% (active) | -75% (active) | -40.9% (active) | -2.32% (active) | 0.541% (active) |
| O=C1NC(=O)C(Cc2ccccc2)(Cc2ccccc2)N1 | – | 96.4% | 101% | 96.2% | 90.9% | 104% | – | 90.4% |
| CC/C=C(\C)C(CCC)(CN=O)C(=O)OCC (configuration not stated) | – | 117% | 109% | 102% | 92.2% | 96.2% | 112% | 112% |
| CCN(CC)c1cc(N)c(Cc2c(N)cc(N(CC)CC)cc2Cl)c(Cl)c1 | – | 38.7% | 80% | 24.7% | 38.3% | 47% | – | 24.9% |
| Cc1cc[n+](CCCCCCCCCC[n+]2ccc(C)cc2)cc1 | – | 102% | 103% | 93.6% | 96.4% | 92.8% | – | 101% |
| CN(C)c1ccc(N=Nc2ccc3ccccc3c2)cc1 | – | 101% | 96.9% | 43.9% | – | 99.8% | 92.8% | 101% |
| CC(C)CCNCC(C)(C)O | – | 112% | 109% | 109% | 109% | 109% | 116% | 110% |
